High-throughput results: PubChem, National Center for Advancing Translational Sciences (NCATS)
Pf growth 48h: P. falciparum growth inhibition at 48 hours (one generation); P. falciparum luciferase growth in erythrocytes, 48 h; Potency, µM (top dose mostly 28.7 µM), inactives show at the highest dose activity change, negative = inhibition, most hits filed as inhibitors; 310,000 tested, 5.9% active; AID 504832; further: potency means the concentration at half of the fitted maximal effect; on the % scale 0 is the no-effect control and ±100 the full control effect
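A one-generation exposure of luciferase-tagged malaria parasites in RPMI 1640/Albumax erythrocyte culture, 37 C and 5% CO2. Inhibition is inferred from decreased luminescence after adding detection reagent.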
Cycloheximide cs: affects cycloheximide protein synthesis inhibition readout, counter-screen. AID 2314. 300,000 tested, 12% active. cell reporter, cycloheximide protein synthesis inhibition counterscreen. max response, %; in the data active means max response mostly above about 13%, no sharp cut-off; inactive means mostly below about 14%; further: read at 38.3 µM for the half of the compounds with a filed dose; 0% is about no effect
Pf growth 96h: inhibits malaria parasite growth, 96 h; P. falciparum luciferase reporter growth, 96 h; Potency, µM (highest dose often 28.7 µM), inactives show at the highest dose activity change, negative = inhibition, actives largely listed as inhibitors; 320,000 tested, 6.9% active; further: potency means the concentration at half of the fitted maximal effect; on the % scale 0 is the no-effect control and ±100 the full control effect
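P. falciparum expressing integrated firefly luciferase, in erythrocytes at 2% hematocrit, 0.05% parasitemia, incubated with compounds 96 h at 37 C, 5% CO2. Growth inhibition read as loss of luminescence; two-generation exposure targets delayed-death apicoplast inhibitors.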
Sm TGR block: S. mansoni TGR enzyme inhibition; Q962Y6; 360,000 tested, 3% active; Potency, µM (titrated, usually from 114 µM), for the others: at the top dose activity change, negative = inhibition, hits mostly inhibitors; purified TGR, DTNB reduction, TNB absorbance 405 nm; AID 485364; further: potency means the concentration at half of the fitted maximal effect; on the % scale 0 is the no-effect control and ±100 the full control effect; nearly all actives have a fitted effect of over 60% in size
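TGR 20 nM + NADPH 100 uM (dispensed conc.), cpd preinc 15 min RT; start with NADPH (500 uM addition) then DTNB (15 mM addition). Kinetic TNB absorbance, 405 nm filter. Four-parameter Hill fit across titration.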
Shiga inhibitor: Shiga toxin inhibition; Vero cells, Shiga toxin protein synthesis inhibition reporter; inhibition, % at 38.7 µM; 290,000 tested, 9.2% active; AID 2315; in the data active means inhibition mostly above about 28%, no sharp cut-off; inactive means mostly below about 43%; further: 0% is about no effect
NS1 function inh: inhibitors of influenza NS1 protein function; 270,000 tested, 0.4% active; Potency, µM (titrated, usually from 46.1 µM), for the others: top-dose activity, positive = more growth; calls by dose curve; further: potency means the concentration at half of the fitted maximal effect; actives are rising curves; nearly all actives have a fitted effect of over 50% in size
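Recovery from NS1-induced slow growth read by OD600 in budding yeast switched to galactose assay medium (pH 6.0, -URA) at 1:100 dilution. Compound 23 nl per well; the matching strain lacking NS1 serves as control.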
An asterisk follows results filed as active; ? = inconclusive; nt = not tested or not shown; [ ] = another dose, or the depositor's remark. Most compounds without a hit are left out; they make up all but 21% or so of the library. Unless noted, the call rests on the fitted dose curve; in most records, active means well fitted curve in the direction sought with a large enough effect; inconclusive means small, poorly fitted or top-dose-only effect, or another doubt; inactive means no such curve, though single readings can be large; an effect the other way counts as inactive or inconclusive.

SMILES | Pf growth 48h | Cycloheximide cs | Pf growth 96h | Sm TGR block | Shiga inhibitor | NS1 function inh
Cn1cc(-c2cc3n(n2)CCC(=O)N3CC(=O)O)c2ccccc21 | nt | nt | nt | 7.9% | nt | nt
O=C(c1cc2ccccc2o1)N1CCCCCC1 | 38.9% | 45.5* | 17.1%[5.75 µM] | -0.4% | 61.9* | -5.1%
CC(=O)N1c2ccc(S(=O)(=O)N(C)Cc3ccco3)cc2CC1C (stereo not given) | 5.2% | -1.9 | 36.9% | -26.8% | -11.4 | -0.1%
O=C(Nc1cccc(O)c1)c1c(O)c2ccccc2[nH]c1=O | 14.2% | 48.1* | -12.9% | 6.6% | 38.2* | ?
O=C1C2CCCCN2C(=O)N1CCCCN1CCN(c2ccccc2Oc2ccccc2)CC1 (stereo not given) | ? | -1.9 | ? | -28.8% | -10.3 | -8.1%
CCN1CCN(CCOc2ccccc2OCc2ccccc2)CC1 | -0.6% | -0.3 | -4.5% | nt | 15.7 | -1.5%
CCOC(=O)C1=C(c2ccccc2)Nc2ncnn2C1c1cccc(OC)c1OC (stereo not given) | ? | -0.3 | 1.85µM* | 0.7% | -12.5 | -12.8%
COc1ccc(-c2csc(NC(=O)c3ccc(OCC(=O)N4CCOCC4)c(OC)c3)n2)cc1OC | 9.28µM* | -1.4 | ? | -11.7% | 18.9 | 5.5%
Cc1cc([N+](=O)[O-])ccc1NC(=O)c1sc2ncn(CC(=O)N3CCOCC3)c(=O)c2c1C | ? | -0.8 | 14.7µM* | -0.6% | -3.4 | 0.2%
CCCn1c(SCC(=O)NC(=O)NC(C)(C)C)n[nH]c1=O | 0.3% | -9.0 | 0.7% | 1.2% | -10.7 | nt
COc1ccc(N(CC(=O)NC2CCCC2)S(=O)(=O)c2ccc(NC(C)=O)cc2)cc1 | ? | -2.9 | 0.0% | 0.3% | -9.4 | -0.9%
O=C(c1cc(COc2ccc(F)cc2Cl)on1)N1CCCCCCC1 | 6.1% | 32.2* | ? | -4.0% | 40.3* | -16.8%
CCOC(=O)c1ccc(S(=O)(=O)NNC(=O)COc2ccccc2C)cc1 | 20.0% | -3.6 | ? | 1.1% | -3.5 | 11.8%
COc1ccc(CC(=O)Nc2cc3oc4ccccc4c3cc2OC)cc1 | 45.7% | 62.7* | 10.4µM* | -2.0% | 111.4* | 12.6%
CS(=O)(=O)N1CCc2cc(C(=O)NCc3ccccc3)ccc21 | nt | nt | nt | 5.9% | nt | nt
CNC(=O)CSCc1c(F)cccc1Cl | 11.3% | -4.6 | -17.5% | -2.9% | -3.5 | -3.5%
O=C(NCc1ccc2c(c1)OCO2)c1ccc2c(c1)C(=O)N(Cc1cccnc1)C2=O | 10.2% | -1.4 | ? | 3.1% | -5.9 | 2.0%
COc1ccc(NC(=O)c2cccs2)cc1OC | 51.6% | 18.8* | 170.5% | 0.4% | 19.2 | -4.1%
COc1cccc(CN2C(=O)c3ccccc3Sc3ccc(C(=O)NCc4ccccc4)cc32)c1 | nt | nt | nt | 16.4% | nt | nt
COc1ccc2c(c1)[nH]c1c(=O)n(/N=C/c3ccc(OC)c(CN4CCCC4)c3)cnc12 | 4.15µM* | -1.6 | ? | -6.8% | 15.1 | 2.9%
COCCn1c(SCCCC(=O)c2ccc(Br)cc2)nnc1-c1ccncc1 | nt | -5.3 | 13.1µM* | -10.8% | -18.6 | -5.2%
COc1cc(OC)c(OC)cc1/C=N/NC(=O)c1cc(-c2cccn2C)n[nH]1 | ? | -2.2 | ? | ? | -19.1 | -0.6%
Cc1oc(C(=O)O)cc1COc1ccccc1Cl | 11.7% | 6.9 | -17.4% | 0.0% | -12.8 | -0.7%
O=C(NCCCN1CCc2ccccc2C1)C1CCN(S(=O)(=O)N2CCC3(CC2)OCCO3)CC1 | -0.4% | -6.5 | ? | -9.3% | -3.0 | nt
COc1cccc(S(=O)(=O)N2CCN(S(=O)(=O)c3ccc4c(c3)OCCO4)CC2)c1 | nt | -5.8 | nt | nt | -12.5 | nt
SMILES | Pf growth 48h | Cycloheximide cs | Pf growth 96h | Sm TGR block | Shiga inhibitor | NS1 function inh
S=C(Nc1ccccc1)N1CCOCC1 | 15.8% | -2.2 | -4.9% | -1.1% | -13.5 | 8.8%
CC(=O)c1cccc(NC(=O)CSc2ccc(-c3sc(C)nc3C)nn2)c1 | -15.0% | 21.1 | 13.1µM* | -2.4% | 34.6 | -6.6%
Cc1nnc(N/N=C/c2cccc(OCc3ccc(Cl)c(Cl)c3)c2)n1N | 13.1µM* | 39.0* | ? | 0.3% | 46.9* | -10.9%
NC(=O)c1ccccc1NC(=S)NC(=O)c1ccc(Br)o1 | 34.5% | 35.2* | 23.9% | ? | 56.4* | -15.9%
S=C(NCCc1ccccc1)NCCN1CCOCC1 | 47.1% | 6.9* | -8.2% | 7.0% | 16.0 | 2.4%
Cc1ccc(CSCC(=O)NCc2ccco2)cc1 | ? | 11.3 | ? | 0.0% | 25.3 | nt
CC1=C(C(N)=O)C(c2ccccn2)n2nc(-c3ccccc3Cl)nc2N1 (stereo not given) | 3.7% | 9.6 | 10.4µM* | -2.7% | -1.3 | 1.7%
CCOC(=O)c1ccc(NC(=O)c2cccc3c(=O)c4c([nH]c23)CCCC4)cc1 | nt | nt | nt | -0.2% | nt | nt
COc1cc(O)ccc1C1CC(=O)Nc2c1c(=O)nc(SCc1ccccc1C)n2C (stereo not given) | nt | nt | nt | -8.9% | nt | nt
CCc1noc(C)c1C(=O)N1CCN(S(=O)(=O)c2ccccc2C(F)(F)F)CC1 | ? | nt | -23.8% | -22.4% | nt | nt
Cc1ccc(NC(=S)NCc2ccccc2)c(C)c1 | ? | 10.0* | ? | 44.2% | 63.7 | -26.0%
S=C(Nc1ccc(Cl)c(Cl)c1)NN1CCOCC1 | -10.6% | -7.6 | 31.9% | ? | -10.7 | 0.0%
O=C(NCc1csc(-c2cccs2)n1)Nc1ccc(F)cc1F | -0.5% | 6.6 | -8.1% | -4.9% | 21.1 | -1.1%
O=C(Nc1ccccc1F)c1ccc2snnc2c1 | 0.0% | 37.8* | -7.3% | 1.3% | 60.2* | -17.9%
CC1=NN(c2ccccc2)C(=O)[C@@H]1N=Nc1ccc([As](=O)(O)O)c(O)c1 | nt | nt | nt | nt | nt | 5.4%
CCSc1nnc2nc3[nH]c4c(C)cccc4c3nn12 | 65.5% | 40.2* | 3.3% | -3.5% | 61.5* | nt
Cc1cccc(/C=N/NC(=O)c2c(-c3ccccc3)noc2C)c1O | 9.28µM* | -2.6 | 6.57µM* | -14.5% | -13.2 | -9.3%
Cc1ccccc1C(=O)Nc1ccc(S(=O)(=O)Nc2onc(C)c2C)cc1 | 18.1% | -1.5 | 40.6% | -1.0% | -13.4 | -5.8%
Cc1cc(=O)oc2cc(NC(=O)CC3(CC(=O)O)CCCC3)ccc12 | 1.3% | -1.3 | ? | 2.8% | 18.5 | 1.7%
O=C(Nc1nc2ccccc2[nH]1)Nc1ccccc1F | 130.3% | 34.6* | -22.0% | 1.7% | 99.2* | -3.3%
COc1ccc(/C=C2\N=C3CCCCCN3C2=O)cc1 | 9.7% | 41.4* | 15.9% | 47.4% | 76.2* | nt
N/C(=N\OC(=O)N1CCOCC1)c1ccccc1 | 6.57µM* | 23.3* | 8.28µM* | 7.9% | 31.5 | 12.8%
CC(c1ccccc1)N1C(=O)CC(Sc2ncccc2C(=O)O)C1=O (stereo not given) | -1.2% | 7.8 | 2.08µM* | 35.5µM* | 3.6 | 4.7%
Cc1cccc(NC(=O)C2CCCN(S(=O)(=O)c3cccc4nsnc34)C2)c1 (stereo not given) | nt | 1.0 | 8.28µM* | -3.3% | 21.8 | 7.3%
CCOC(=O)c1cc2c(C)n(-c3ccc(N(C)C)cc3)c(C)c2cc(C(=O)OCC)c1=O | ? | 19.3 | 3.29µM* | -32.3% | 9.0 | 0.8%
O=C(COC(=O)CCCN1C(=O)c2ccccc2C1=O)Nc1cc(Cl)cc(Cl)c1 | 12.7% | -5.7 | -32.5% | 6.7% | -13.5 | 6.9%
